How the values were obtained:
Test in all cases: PBM binding z-score (relative to random genomic background probes); higher = stronger binding; sequences stand for … in GC…GCGATTGACAGCGTAGAATGAAGG
[1] = tested on: RARb homodimer (NR concentration 270 nM)
Method in brief: (§1)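 Ligand-free nuclear receptor dimers were bound for 1 h to custom Agilent 4×180K protein-binding microarrays. Detection used antibodies against each partner (one per run). Binding z-scores rest on regression-normalized fluorescence, with random background probes as the reference.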

[2] = tested on: RARg:RXRa (NR concentration 270 nM, RXRa partner concentration 90 nM)
Method in brief: as §1

[3] = tested on: RARg homodimer (NR concentration 270 nM)
Method in brief: as §1

[4] = tested on: RXRa DBDmut IVT, anti-RXR (DBD mutation: RXRa K156A/R161A, NR concentration 90 nM)
Method in brief: as §1

[5] = tested on: RXRa homodimer (NR concentration 180 nM)
Method in brief: as §1

[6] = tested on: THRa:RXRa (NR concentration 90 nM, RXRa partner concentration 90 nM)
Method in brief: as §1

[7] = tested on: THRa homodimer (NR concentration 90 nM)
Method in brief: as §1

[8] = tested on: VDR homodimer (NR concentration 270 nM)
Method in brief: as §1

| Sequence | PBM binding z-score [1] | PBM binding z-score [2] | PBM binding z-score [3] | PBM binding z-score [4] | PBM binding z-score [5] | PBM binding z-score [6] | PBM binding z-score [7] | PBM binding z-score [8] |
| --- | --- | --- | --- | --- | --- | --- | --- | --- |
| GGAACGATGGCAAAGTTGATAGCATCTGTCGACG | -0.537 | -0.206 | 0.0205 | -0.199 | -0.104 | -0.533 | -1.03 | -0.827 |
| TTGCCAAGGTGAGCTGAGGTCGTTGATCCAACTC | 1.42 | 1.02 | 0.784 | -0.052 | 0.78 | 4.62 | 2.03 | 1.75 |
| TCTACTTGGTCAAAGGTCACACACTCGAAATGCG | 5.11 | 7.2 | 6.3 | 2.19 | 8.15 | 4.24 | 2.7 | 2.68 |
| GCTGCTTGGTCAACTGATGGTCAGCTAAAGCTCG | 0.641 | 0.828 | 0.795 | 0.0652 | -0.182 | -0.283 | -0.699 | -1.25 |
| ATATGTAGGTTAAATCCGGGTCATTCAGGCTATG | 3.23 | 4.91 | 2.25 | 1.1 | 3.3 | 4.46 | 2.71 | 2.5 |
| AGAATGAGGTTATTAAGATCAGGGAGTTGCGGTC | 0.826 | 1.05 | 0.672 | 1.99 | 1.78 | 2.17 | 0.897 | 1.39 |
| CCAGACAGGTAAGAAGGTAACTCAGCCTCGATTA | -0.0494 | 0.201 | 0.207 | -0.00945 | 0.0209 | 0.0122 | 0.113 | -0.0609 |
| CCTTACGGGTCAAGGTTATAGAACGGGTGGTACG | 3.67 | 4.92 | 4.97 | 0.482 | 5.58 | 3.02 | 0.782 | 1.14 |
| CCAACTGGGCCAAGGTCATTGATCAGTCAAAGCA | 3.25 | 3.49 | 2.52 | 1.67 | 3.17 | 3.45 | 2.23 | 2.57 |
| TTACCAAGGTGATGGTCGTTGATCCCTCTGTAGA | 0.0776 | -0.376 | -0.245 | -0.261 | 0.284 | 0.769 | 0.35 | -0.232 |
| GCTTGTAGATCAAGGTTAACAAAGACTAAGCTAA | 0.609 | 0.795 | 0.37 | 0.051 | 1.05 | 1.49 | -0.000318 | -0.118 |
| GCCATTAGTTGAAAGGGCAACCGAATGATTCTCG | 2.22 | 1.54 | 1.32 | 0.641 | 1.24 | 0.595 | -0.31 | -0.125 |
| CTCGATAGGTCGGTTGAGGTGAGTATACGGATAA | 1.02 | 0.724 | 1.15 | -0.0462 | 0.554 | 4.73 | 1.19 | 0.0696 |
| TCGAGTTGGTTAGGGGCATTCAGAATGGCGTCGA | 0.661 | -0.158 | -0.398 | 1.95 | 0.163 | 0.835 | 0.169 | 3.32 |
| ATCGAAAGGTCGACGTGGTGAGTATACACCGTTT | 2.74 | 4.04 | 4.24 | 1.23 | 4.03 | 1.89 | -0.255 | 0.481 |
| AGAATGAGGTTATTACGATCAGGGAATTGCGGTC | 1.07 | 1.35 | 1.1 | 2.37 | 2.06 | 2.44 | 0.982 | 1.6 |
| CCTTACCGGTCACGAGGTTATAGCACGACGAGCG | 3.08 | 4.01 | 3.68 | 0.188 | 2.62 | 2.37 | 1.43 | 1.34 |

| Sequence | PBM binding z-score [1] | PBM binding z-score [2] | PBM binding z-score [3] | PBM binding z-score [4] | PBM binding z-score [5] | PBM binding z-score [6] | PBM binding z-score [7] | PBM binding z-score [8] |
| --- | --- | --- | --- | --- | --- | --- | --- | --- |
| CGTACAAGGTCAGCAGGTCAGTGAAAGCGACGTG | 5.11 | 6.42 | 6.72 | 3.07 | 5.36 | 3.93 | 2.42 | 1.68 |
| CCTAGTTGGTCAGGAGGTCACCCACCGGATATGA | 4.11 | 4.91 | 4.4 | -0.0796 | 4.2 | 3.47 | 2.51 | 2.4 |
| ATACCAAGGTGATCGTGAGGTCGTTGACACTAAC | 1.85 | 2.27 | 0.855 | 0.311 | 1.56 | 3.63 | 2.59 | 2.93 |
| CTCGAAAGGTTGTGCTCAGGTGAGTATACCAAAC | 0.954 | 1.31 | 0.452 | 0.56 | 0.825 | 2.84 | 0.886 | 0.0434 |
| CGCCCAAGGTCAAAGGTCAGTGAAGAGATGACGG | 5.66 | 8.68 | 8.27 | 3.9 | 10 | 4.83 | 2.31 | 3.24 |
| ATATGTAGGGTAGCTGGGGTCATTCAGACTAGGC | 3.6 | 3.62 | 2.23 | 1.78 | 5.16 | 4.74 | 3.57 | 4.92 |
| CAGCCTAGGTTAGGGCCAGTATAGGAGGAACGTT | 0.216 | 0.0888 | 0.349 | -0.851 | 0.0782 | -0.0554 | -0.75 | -0.636 |
| TCCTGTAGATCAAGCAGGTTAAGAAAGCCTGAGT | 0.0843 | -0.142 | -0.295 | 0.428 | 0.45 | 0.254 | -0.566 | 0.241 |
| TCTTGTAGTTCAATAGAGGTTAAGAAAGTGCGCT | 2.27 | 2 | 2 | 2.27 | 2.15 | 3.61 | 0.104 | 1.59 |
| CAAACTAGGTCACGGAGGTCAAAGTCCGTGCGTA | 5.44 | 7.06 | 7.31 | 3.08 | 7.23 | 4.74 | 3.58 | 5.9 |
| ACTCTTAGTTGACTTAGGGCAACCGATACGACGC | 1.01 | 0.837 | 0.667 | 0.736 | 0.605 | 1.52 | 0.885 | 0.184 |
| CCTGCTAGGTCATGGTCATCTAATCTACAGTATG | 3.47 | 4 | 4.75 | 1.78 | 2.78 | 3.08 | 1.52 | 0.674 |
| CTCGATAGGTCGTGCTCAGGTGAGTATACCAAAC | 1.07 | 2.26 | 1.2 | 0.506 | 1.29 | 2.86 | 0.582 | 0.0382 |
| AATACAGGGCCATCGTAGGCCAGAGTACGCACAG | 0.468 | 0.421 | 0.993 | -0.218 | 0.0629 | 1.44 | -0.588 | 0.487 |
| CCTTACAGGTCACTGACAGGTTATAGCATTTGGA | 3.83 | 5.94 | 5.46 | 2.62 | 4.91 | 3.28 | 0.808 | 1.41 |
| TCATATAGGTAATACAGGTGATAGTCGGCATCTA | 0.0336 | 0.618 | 0.526 | 1.57 | 0.945 | 0.371 | 0.0861 | -0.0181 |
| ATATCTAGGTAAAGTTCAGTGAAAGATCGATAGA | 2.45 | 2.04 | 2.43 | 1.6 | 1.53 | 1.33 | 0.34 | 1.78 |

— the supplement of paper PMC6555819
